# Results reported in PubChem BioAssay (EPA / NIEHS).
# Inconclusive results are not listed. Activity calls are given as the source filed them. The calls were made as follows, unless noted: active = hit-call score of the fitted dose curve at least 0.9, where 1 is the maximum; inconclusive = response in the unintended direction; inactive = score below 0.9.
# System: not listed separately
# Test: CCTE_Mundy_HCI_iCellGluta_NOG_NeuriteCount: CCTE's Neurite Outgrowth Assay in iCellGluta cells for Neurite Count, Mundy Lab (AID 2284342);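 also: chemical exposure about 48 hours starting 2 hours after plating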
Compound,AC50,outcome
CC(C)c1c(C(=O)Nc2ccccc2)c(-c2ccccc2)c(-c2ccc(F)cc2)n1CC[C@@H](O)C[C@@H](O)CC(=O)O,94 nM (active),–
O=P(O)(O)CCC(F)(F)C(F)(F)C(F)(F)C(F)(F)C(F)(F)C(F)(F)C(F)(F)C(F)(F)F,–,inactive
OCC(F)(F)C(F)(F)C(F)(F)C(F)(F)C(F)(F)C(F)(F)C(F)(F)C(F)(F)C(F)(F)C(F)(F)C(F)(F)F,–,inactive
C=CC(=O)OCCC(F)(F)C(F)(F)C(F)(F)C(F)(F)C(F)(F)C(F)(F)C(F)(F)C(F)(F)F,–,inactive
O=C(CC(=O)C(F)(F)C(F)(F)C(F)(F)F)c1cccs1,–,inactive
O=P(O)(O)CCC(F)(F)C(F)(F)C(F)(F)C(F)(F)C(F)(F)C(F)(F)F,–,inactive

# System: SRY-box transcription factor 2 (SOX2) Protein Expression, Deisenroth Lab, SOX2 (gene 6657)
# Test: CCTE_Deisenroth_DEVTOX-GLR_legacy_Sox2: (Legacy) CCTE's DevTox GLR-Endo Assay Evaluation of SRY-box transcription factor 2 (SOX2) Protein Expression, Deisenroth Lab (AID 2284346; active = hit-call score of the fitted dose curve at least 0.9, where 1 is the maximum; inactive = score below 0.9)
# Outline: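 RUES2-GLR human pluripotent cells were differentiated for 48 h with two chemical doses 24 h apart, over 1 nM-200 uM. Sox2+ cells were those above 5x BMAD of the endoderm-control median; percent Sox2+ minus the 0.2% DMSO median was used, from n=4 replicates.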
Compound,outcome,AC50
CC(=O)Nc1ccc(O)cc1,inactive,–
O=C1NS(=O)(=O)c2ccccc21,inactive,–
CCCCc1oc2ccccc2c1C(=O)c1cc(I)c(OCCN(CC)CC)c(I)c1,–,29.9 µM (active)
CN(C)CCOC(c1ccccc1)c1ccccc1,–,100 µM (active)
CN(Cc1cnc2nc(N)nc(N)c2n1)c1ccc(C(=O)N[C@@H](CCC(=O)O)C(=O)O)cc1,–,0.0109 µM (active)
